The sample as a whole holds a higher share of hits than the screen did.
IDE exosite inh: exo-site inhibitors of human IDE, primary screen, biochemical, fluorescence anisotropy, probe displacement; z-score at 20 µM; 17,000 tested, 6.3% active; Insulin-degrading enzyme (Homo sapiens), P14735; purified IDE, FL-6b probe fluorescence polarization; stronger effect = lower value;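 active = z-score of -3 or lower, meaning strong loss of probe binding signal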;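 note: His-tagged human IDE residues 42-1019 made in E. coli with 30 nM FL-6b probe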
Target sequence (P14735 42-1019 limits assumed): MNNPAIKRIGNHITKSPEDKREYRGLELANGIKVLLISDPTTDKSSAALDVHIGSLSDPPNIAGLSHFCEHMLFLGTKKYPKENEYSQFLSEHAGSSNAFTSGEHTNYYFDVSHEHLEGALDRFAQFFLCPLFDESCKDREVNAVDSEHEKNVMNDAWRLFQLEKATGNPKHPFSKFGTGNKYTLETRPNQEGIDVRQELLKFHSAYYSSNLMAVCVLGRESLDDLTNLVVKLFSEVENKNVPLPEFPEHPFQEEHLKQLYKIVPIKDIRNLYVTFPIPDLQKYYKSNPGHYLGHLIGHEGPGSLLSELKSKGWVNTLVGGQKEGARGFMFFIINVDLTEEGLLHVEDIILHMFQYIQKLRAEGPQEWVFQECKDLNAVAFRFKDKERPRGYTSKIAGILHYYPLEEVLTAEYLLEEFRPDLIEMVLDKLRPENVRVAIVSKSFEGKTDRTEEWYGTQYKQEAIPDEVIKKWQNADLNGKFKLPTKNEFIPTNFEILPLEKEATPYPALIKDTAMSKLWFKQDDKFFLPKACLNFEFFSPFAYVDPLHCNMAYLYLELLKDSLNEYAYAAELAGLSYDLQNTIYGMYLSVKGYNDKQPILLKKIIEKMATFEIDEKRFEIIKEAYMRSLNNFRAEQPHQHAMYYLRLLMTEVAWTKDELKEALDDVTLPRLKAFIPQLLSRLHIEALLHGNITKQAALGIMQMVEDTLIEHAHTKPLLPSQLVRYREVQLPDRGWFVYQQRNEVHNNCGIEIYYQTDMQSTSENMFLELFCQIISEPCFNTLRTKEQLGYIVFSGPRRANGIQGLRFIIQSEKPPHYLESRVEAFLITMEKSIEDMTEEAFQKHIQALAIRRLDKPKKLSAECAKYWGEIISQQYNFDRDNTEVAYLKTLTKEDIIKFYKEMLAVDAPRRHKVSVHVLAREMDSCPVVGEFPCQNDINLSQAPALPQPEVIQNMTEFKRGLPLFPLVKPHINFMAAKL
Numbers without * were called inactive; ! = a repeat was not active.

SMILES | IDE exosite inh
N#C[C@H]1N[C@H](CO)[C@H]1c1ccccc1 | 3.81
COc1ccc(S(=O)(=O)N2CCCCN3[C@H](C2)[C@H](c2ccc(C#CC4CC4)cc2)[C@@H]3CO)cc1 | 1.63
CC(=O)N1CCCCN2[C@H](C1)[C@H](c1ccc(C#Cc3ccccc3F)cc1)[C@@H]2CO | -4.72*
COc1cccc(CNC(=O)C[C@H]2CC[C@H]3[C@H](COc4ccc(NC(=O)c5cccs5)cc4C(=O)N3C)O2)c1 | -0.295
COc1ccc(NC(=O)N2CCCCN3[C@@H](CO)[C@H](c4ccc(-c5ccccc5F)cc4)[C@@H]3C2)cc1 | -0.767
COCC#Cc1ccc([C@@H]2[C@@H](CO)N3C(=O)CN(C(=O)Nc4ccccc4F)C[C@@H]23)cc1 | 1.26
C[C@@H]1CCCCO[C@H](CN(C)C(=O)CCCN(C)C)[C@H](C)CN([C@@H](C)CO)C(=O)c2cc(NC(=O)Nc3ccc4c(c3)OCO4)ccc2O1 | 0.744
COc1ccccc1-c1ccccc1[C@@H]1[C@@H](C#N)N(C(=O)C2CC2)[C@H]1CO | 2.64
O=C(Cc1ccccn1)N1[C@H](CO)[C@H]2c3ccccc3NC[C@H]21 | 2.05
O=C(NC1CCCC1)N[C@H]1C=C[C@H](CC(=O)N2CCOCC2)O[C@H]1CO | 0.416
O=C(Cc1ccccc1)N1CC[C@H]2[C@H](CO)Nc3ccc(C4=CCCCC4)cc3[C@H]21 | 2.77
C[C@H](NC(=O)C[C@@H]1CC[C@H]2[C@H](COc3ccc(NS(=O)(=O)c4ccc(Cl)cc4)cc3C(=O)N2C)O1)c1ccccc1 | 0.209
O=C(Nc1ccc(F)cc1)N1CCCCN2[C@H](CO)[C@@H](c3ccc(C#Cc4ccccc4)cc3)[C@@H]2C1 | 3.59
Cc1ccccc1-c1ccc([C@H]2[C@H](CO)N3CCCCN(C(=O)Nc4ccc(F)cc4)C[C@@H]23)cc1 | -2.45
O=C(NC[C@H]1N[C@H](CO)[C@@H]1c1ccccc1)c1ccccc1F | 0.716
COc1ccccc1C#Cc1ccc([C@@H]2[C@@H](C#N)N(C(=O)C3CCC3)[C@H]2CO)cc1 | -4.83*
COc1ccccc1-c1ccc([C@H]2[C@H](C#N)N(C(=O)C3CC3)[C@H]2CO)cc1 | -10.2*
O=C(C1CCOCC1)N1[C@H](CO)[C@@H](c2ccccc2)C12CN(CCC(F)(F)F)C2 | 1.2
COCC(=O)N1[C@@H](C#N)[C@@H](c2ccc(C3=CCCCC3)cc2)[C@@H]1CO | 1.55
COCC(=O)N1CC(=O)N2[C@@H](CO)[C@H](c3ccc(-c4ccncc4)cc3)[C@@H]2C1 | -0.939
COc1ccc(NC(=O)N2CCCCN3[C@@H](CO)[C@@H](c4ccc(C#Cc5ccccn5)cc4)[C@@H]3C2)cc1 | 0.336
CC(C)NC(=O)N1[C@H](CO)[C@@H](c2ccc(C#CC3CC3)cc2)[C@@H]1C#N | 5.69
COc1ccc(-c2ccc([C@H]3[C@H]4CN(C(=O)C5CCC5)CC(=O)N4[C@H]3CO)cc2)cc1 | -0.161
CN(C)CC#Cc1ccc([C@@H]2[C@@H](CO)N3C(=O)CN(C(=O)c4cccc(F)c4)C[C@H]23)cc1 | 0.407
O=C(c1cccnc1)N1CC(=O)N2[C@H](C1)[C@@H](c1ccc(-c3ccccc3F)cc1)[C@@H]2CO | -2.73
SMILES | IDE exosite inh
C/C=C/c1ccc([C@H]2[C@H](CO)N3C(=O)CN(C(=O)c4cccc(F)c4)C[C@@H]23)cc1 | 0.741
O=C(Nc1ccccc1)N1CC(=O)N2[C@H](C1)[C@@H](c1ccc(-c3ccc(F)cc3)cc1)[C@@H]2CO | -0.87
Cc1ccccc1-c1ccc([C@@H]2[C@H](CO)N3CCCCN(C(=O)CN4CCOCC4)C[C@@H]23)cc1 | -13.7*
CC(=O)N1CCCCN2[C@H](CO)[C@@H](c3ccc(-c4ccc(C)cc4)cc3)[C@H]2C1 | 2.71
C/C=C/c1ccc([C@@H]2[C@@H](CO)N3C(=O)CN(C(=O)Cc4cccnc4)C[C@@H]23)cc1 | 3.19
COc1ccc(C[C@H]2CCn3nncc3COC[C@@H](c3ccccc3)NC2=O)cc1 | -0.584
COc1cccc(S(=O)(=O)N2C[C@@H]3N[C@H](C2)C3c2ccc(-c3ccccc3OC)cc2)c1 (stereo partly specified) | -2.23
C/C=C/c1ccc([C@@H]2[C@@H](CO)N3C(=O)CN(C(=O)c4cnccn4)C[C@H]23)cc1 | 1.49
COc1cccc(-c2ccc([C@H]3[C@@H](CO)N4C(=O)CN(C(=O)c5ccncc5)C[C@@H]34)cc2)c1 | -8.55*
CC(=O)N1CCCCN2[C@H](C1)[C@@H](c1ccc(C#Cc3ccccc3F)cc1)[C@@H]2CO | -4.45*
C/C=C/c1ccc([C@H]2[C@@H](CO)N(C(=O)C3CCC3)[C@@H]2CNC(=O)NC(C)C)cc1 | 3.61
OC[C@@H]1[C@@H](c2ccc(C#Cc3ccccc3)cc2)[C@@H]2CN(Cc3ccccn3)CCCCN12 | -8.65*
Cn1cnc(S(=O)(=O)N2CCCCN3[C@H](C2)[C@@H](c2ccc(-c4cccc(F)c4)cc2)[C@@H]3CO)c1 | 0.693
COc1ccc(C#Cc2ccc([C@H]3[C@@H](CO)N4CCCCN(C(=O)c5ccncc5)C[C@@H]34)cc2)cc1 | -6.59*
COc1ccc(-c2ccc([C@H]3[C@H](C#N)N(C(=O)c4cccc(F)c4)[C@H]3CO)cc2)cc1 | 2.59
C/C=C/c1ccccc1[C@@H]1[C@@H](CO)N(C(=O)c2cccnc2)[C@H]1C#N | -0.621
O=C(CN1CCOCC1)N1CCCCN2[C@@H](CO)[C@H](c3ccc(C#Cc4ccccc4F)cc3)[C@@H]2C1 | -8.97*
NCC[C@H]1CC[C@@H](NC(=O)Cc2ccncc2)[C@@H](CO)O1 | 2.86
C[C@H](CO)N1C[C@H](C)[C@H](CN(C)C(=O)c2ccncc2)OCCCC[C@H](C)Oc2ccc(NC(=O)CCC(F)(F)F)cc2C1=O | 0.692
O=C(Cc1ccccc1)N1CC(=O)N2[C@H](CO)[C@@H](c3ccc(Br)cc3)[C@H]2C1 | 0.344
O=C(Cc1ccccc1)N1CC(=O)N2[C@H](CO)[C@H](c3ccc(C#Cc4ccccc4)cc3)[C@@H]2C1 | -7.01*
O=C(Nc1cccc(F)c1)N1CCCCN2[C@@H](CO)[C@H](c3ccc(C#Cc4ccccc4)cc3)[C@@H]2C1 | -3.53*
COCC#Cc1ccc([C@@H]2[C@H]3CN(C(=O)Nc4cc(F)ccc4F)CCCCN3[C@H]2CO)cc1 | 4.31
COc1ccc2c3c([nH]c2c1)[C@@H](CO)NCC31CCN(Cc2ccc(F)cc2)CC1 | -0.467
Cc1ccc(OC(=O)N(C)C[C@H]2OCc3ccccc3-c3ccccc3C(=O)N([C@@H](C)CO)C[C@H]2C)cc1 | 0.727
O=C(c1ccccc1F)N1CC2(C1)[C@H](c1ccccc1)[C@@H](CO)N2CC1CCOCC1 | -0.622
CN1CCCCN2[C@H](CO)[C@@H](c3ccc(-c4ccc(F)cc4)cc3)[C@@H]2C1 | 0.111
CN(C)C(=O)c1ccc(-c2ccc([C@H]3[C@@H](C#N)N(C(=O)Cc4ccccn4)[C@H]3CO)cc2)cc1 | -2.06
CCC(=O)N1[C@H](CO)[C@H](c2ccc(C#CC3CCCCC3)cc2)[C@@H]1CNC(C)C | 0.143
Cc1cccc(S(=O)(=O)N2C[C@@H]3N[C@H](C2)C3c2ccc(-c3ccccc3C)cc2)c1 (stereo partly specified) | -6.55*!
